Among all 120,000 compounds or so, about 5,300 (4.4%) were called active. Not shown: some 22% with an inconclusive outcome. This is one part of a sample in which actives are shown more often than they occur. Unmarked numbers belong to inactive results. Calls follow the shape of the dose curve; as a rule, active = well fitted inhibition curve with a large enough effect; inconclusive = small, poorly fitted or top-dose-only effect; inactive = no such curve, though single readings can be large or run the other way.
Assay: qHTS Primary assay for Inhibitors of Plasmodium falciparum Dd2 growth in vitro; also: nearly all actives have a fitted effect of over 65% in size;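 as to activity, negative = inhibition: plate controls were DMSO vehicle for no effect and reference drug for full effect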
Details: P. falciparum Dd2 growth, SYBR Green, 72 h; series mostly up to 28.9 µM; activity, negative = inhibition: at the top concentration
Excerpt: Malaria, a parasitic disease spread to humans through the bite of a Plasmodium infected Anopheles mosquito, continues to be a global health burden affecting millions of people, with an estimated 228 million cases and 405,000 deaths in 2018. Concerns about safety and limitations of current antimalarial treatments strongly emphasize the need to develop new therapeutic options. The scarce number of chemotypes and validated drug targets with efficacy against the liver stage, have hindered development of new antimalarials. To address this, a chemoprophylactic drug discovery effort was conducted through a combined phenotypic high-throughput asexual blood stage and liver stage screen, providing a robust foundation to identify liver-stage active lead chemotypes. Compounds were initially screened against Plasmodium falciparum Dd2 strain parasites using a in vitro SYBRGreen-1 based 72 hr proliferation assay to identify novel chemotypes to advance to liver stage assays. NIH/NCATS Early Translation Branch Assay Submitter (PI): Anton Simeonov Ph.D.
Malaria-vivax Assay Protocol: PROTOCOL TABLE (as described by Inglese et al., 2007) SEQUENCE No. (e.g., 1, 2, 3, etc.); […] (e.g., Cells, Incubation, Reagent, etc.); VALUE; DESCRIPTION SEQUENCE, Parameter, Description 1; Reagent; 3 uL complete malaria growth medium, 1536 TC treated Black clear bottom plate 2; Controls; 23 nL positive control artesunate (300 nM final) to column 1; Neutral control DMSO to columns 2-4 3; Compound; 23 nL of compounds in dose response concentration (29 uM to 0.5 nM final) 4; Reagent; 5 uL malaria infected red blood cells (2.5% hematocrit final, 0.3% parasitemia 5; Time; 72 hours at 37C (5% O2, 5% CO2, 90% N2; 95% Rh) 6; Reagent; 2 uL lysis buffer/SYBRGreen-1, 25 sec shake immediately following dispense 7; Time; ~16 hours at 37C (5% O2, 5% CO2, 90% N2; 95% Rh) 8; Detector; EnVision (PerkinElmer) bottom read at 485/14nm excitation and 535/25 nm emission NOTES (numbers refer to sequence above): 1; Complete Malaria Growth Media: 1X RPMI-1640 w/L-glutamine, 5.5g/L Albumax II, 367 uM Hypoxanthine, 25 mM HEPES, 0.25% Sodium Bicarbonate, 35 uM Gentamicin sulfate 2; Controls were added using the Kalypsis Pintool (Wako USA) equipped with 1536 pinhead 3; Compounds were added in a 7-point, titration with a high final concentration of 29 uM by Pintool from seven inter-plate titrations of library plates and two DMSO control plates at the beginning and end (see Yasgar et al., 2008). 4; Red blood cells infected with Plasmodium falciparum Dd2 parasites were used. 6; Lysis buffer: 20 mM Tris-HCl, 10 mM EDTA, 0.16% Saponin, 1.6% Triton-X, 10X SYBR Green. REFERENCE: Inglese J, Shamu CE, Guy RK. 2007. Reporting data from high-throughput screening of small-molecule libraries. Nat Chem Biol. doi:10.1038/nchembio0807-438 Yasgar A, Shinn P, Jadhav A, Auld D, Michael S, Zheng W, Austin CP, Inglese J, Simeonov A. 2008. Compound Management for Quantitative High-Throughput Screening. J Lab Autom 13:79-89. doi:10.1016/j.jala.2007.12.004
Potency is read from the fitted curve at half-maximal effect.

| Structure (SMILES) | activity, negative = inhibition | outcome | Potency |
| --- | --- | --- | --- |
| CC(C)CNC(=O)N1C[C@@H](Oc2cccnc2)C[C@H]1C(=O)N1CCOCC1 | – | inactive | – |
| Cc1cccc(CC(=O)N2C[C@@H](COc3ccccc3)[C@H](C(N)=O)C2)c1 | -26% | – | – |
| CCCC(c1cccs1)n1cc(-c2cncnc2)nn1 (stereo not given) | – | inactive | – |
| COc1ccc(-c2ccc3ncc(Nc4ccc(C(F)(F)F)cc4)n3n2)cn1 | – | inactive [at 44.1 µM] | – |
| O=C(CCc1ccccc1)Nc1ccc([C@@H](O)[C@H]2COCC(=O)N2Cc2ccccc2F)cc1 | – | – | 11.2 µM (active) |
| COc1ccc(CCNC(=O)c2nn(C)c3c2CSc2ccccc2-3)cc1OC | -1.26% | – | – |
| Cc1ncsc1C1N(C2CCN(C(=O)c3ccncc3)CC2)C(=O)C12CCCC2 (stereo not given) | -4.33% | – | – |
| Cc1cccc(C)c1CN1CCC2(CC1)Cc1ccccc1CNC2=O | -3.2% | – | – |
| COCC(=O)Nc1ccc([C@@H](O)[C@H]2COCC(=O)N2Cc2ccc(C(F)(F)F)cc2)cc1 | – | – | 12.6 µM (active) |
| O=C(NCC1CC1)c1nc2c(o1)CCN(Cc1cccc(F)c1F)CC2 | -18.3% [at 44.1 µM] | – | – |
| CCc1noc([C@@H]2CC(F)(F)CN2C(=O)c2cocn2)n1 | 20.3% | – | – |
| CC(=O)NCCC(=O)N1Cc2ccccc2CC2(CCCCN2CC2CCNC2)C1 (stereo not given) | 11.9% | – | – |
| CCN1CC2(CCN(C(=O)c3cc4c(cc3OC)CCC4)CC2)OC1=O | 0.279% | – | – |
| O=C(Nc1ccc([C@@H](O)[C@H]2COCC(=O)N2CCCc2ccccc2)cc1)C1CC1 | -25.8% [at 44.1 µM] | – | – |
| O=C(c1ccccc1F)N1CCCC2(C1)C(=NC1CCCCC1)NC(=O)N2c1cc(F)cc(F)c1 (stereo not given) | -4.93% | – | – |
| O=C(NC1CCCC1)N1CCC(Oc2ccc(-c3noc(C4CC4)n3)cc2)C1 (stereo not given) | 5.78% [at 5.79 µM] | – | – |
| COCc1cn([C@H]2CO[C@H]3[C@@H]2OC[C@H]3OC(=O)Nc2cccc(C#N)c2)nn1 | – | inactive [at 44.1 µM] | – |
| CC(C)CN1CCN(C2CCOC3(CCN(S(=O)(=O)c4cccs4)CC3)C2)CC1 (stereo not given) | -11.2% | – | – |
| COc1ccc(CN2C[C@H]3CN(Cc4ccccc4)CCN3C2=O)cc1 | – | inactive [at 44.1 µM] | – |
| CCc1ccc(NC(=O)c2sc3nc4c(cc3c2N)CN(CC)CC4)cc1 | – | – | 11.2 µM (active) |
| COC1CCN(CC2CCCCCN2C(=O)NCc2ccc(F)cc2)CC1 (stereo not given) | – | inactive | – |
| C=CCN1CC2(CCC1=O)CCN(C(=O)[C@H](N)Cc1ccccc1)CC2 | -4.26% | – | – |
| Cc1nc(N2CCC(NCCNc3ccncc3C)CC2)c2ccsc2n1 | – | – | 10 µM (active) |
| CCc1cc(N2CCN(CC3(O)CCCNC3)CC2)ncn1 (stereo not given) | -2.03% | – | – |
| Cc1cn2nc(C(=O)N3CCC(NC(=O)CCc4ccccc4)CC3)cc2c(=O)[nH]1 | – | – | 14.1 µM (active) |

Reference: PubChem BioAssay AID1347417 (National Center for Advancing Translational Sciences (NCATS), 2020)
